Shown are actives, neighbours in structure and some others; about 0.78% of the full set was active somewhere.
V-ATPase pHluor – yeast V-ATPase proton transport regulation by pHLuorin; AID 504577; 350,000 tested, 0.37% active; S. cerevisiae, pHLuorin cytosolic pH fluorescence; response, % at 10 µM; in the data active = response mostly above about 7.3%, no sharp cut-off; inactive = mostly below about 5.4%; note: actives read high
Yeast superoxide – yeast age-related superoxide inhibition as caloric restriction mimetic; S. cerevisiae aged cells, superoxide DHE fluorescence; stronger effect = lower value; superoxide response (% of plate mean), % at 10 µM; 330,000 tested, 0.18% active; AID 2690;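 active = superoxide response under a set limit, about three screen SD below normal, cut at about 65% in these data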;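 note: yeast aged for seven days with compound at 30 °C before DHE staining; 100% = average MFI of all compound-treated wells on the plate with controls excluded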
GASC-1 inh – blocks human GASC-1 demethylase activity. AID 2099. GST-JMJD2C(1-420) H3K9me3 demethylation, DELFIA europium. 330,000 tested, 0.069% active. inhibition, % at 2.35 µM;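 active = more than half of a compound's replicate wells show inhibition beyond 50%, single wells judged on their own value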;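 note: signal counts dimethyl H3K9 product captured on neutravidin plate; 0% = median of DMSO wells and 100% = 0.3 times that DMSO median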
PolyA inh – yeast polyadenylation inhibition; AID 1875; 300,000 tested, 0.02% active; activity score, % at 12 µM; S. cerevisiae SKY197-pL101 polyadenylation reporter, beta-gal luminescence; efflux-impaired pdr1/pdr3 knockout yeast; score 100 = 6 SD above DMSO;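 active = lowest replicate activity score at least 50, where 100 means six control SD above control mean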;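 note: yeast exposed to compound for 9 h at 30 °C; higher score means more reporter readthrough which indicates perturbed polyadenylation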
PKA-R2B act – activators of human PKA-R2B complex; P22694+P31323; PKA-R2B holoenzyme dissociation, Cy5-IP20 fluorescence polarization; R2B truncated from residue 108, S112A mutant; 0% DMSO only, 100% 113 µM cGMP; activation, % at 11.4 µM; 340,000 tested, 0.079% active; AID 504700;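 active = activation above a cutoff set at the mean over all compounds plus 3 SD, cut at about 18% in these data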;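 note: higher means more holoenzyme dissociation and a rise in polarization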
Target sequence (P31323 whole entry, looked up, other chains not shown, the tested form may be a part): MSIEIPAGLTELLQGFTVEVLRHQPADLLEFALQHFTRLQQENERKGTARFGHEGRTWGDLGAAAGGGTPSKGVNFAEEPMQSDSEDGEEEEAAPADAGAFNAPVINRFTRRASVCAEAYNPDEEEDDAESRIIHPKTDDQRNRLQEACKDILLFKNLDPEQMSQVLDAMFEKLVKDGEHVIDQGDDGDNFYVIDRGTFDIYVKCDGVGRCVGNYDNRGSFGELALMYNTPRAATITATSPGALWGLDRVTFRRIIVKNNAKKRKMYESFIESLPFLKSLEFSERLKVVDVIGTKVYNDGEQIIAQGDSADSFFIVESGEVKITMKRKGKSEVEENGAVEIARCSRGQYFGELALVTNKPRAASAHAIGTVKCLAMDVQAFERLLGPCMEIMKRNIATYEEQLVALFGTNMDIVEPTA
PKA-R1A activ – PKA-R1A complex activation | P00514+P68181 | PKA-R1A dissociation, Cy5-IP20 fluorescence polarization; scaled: DMSO 0%, 113 µM cGMP 100% | activation, % at 11.4 µM | 340,000 tested, 0.083% active | AID 504707;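 active = percent activation above the mean of all tested compounds plus 3 SD, cut at about 19% in these data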;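 note: higher means more PKAc released from R1A so a rise in polarization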
Superoxide pick – confirmation of caloric restriction mimetics inhibiting yeast age-related superoxide; shares compounds with Yeast superoxide; S. cerevisiae aging, superoxide DHE fluorescence; stronger effect = lower value; superoxide response (% of plate), % at 10 µM; 850 tested, 1% active; AID 434994;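 active = superoxide signal below 65% of the plate average of sample wells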;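 note: cells aged with compound for 7 days at 30 degrees C before staining; 100% equals mean DHE fluorescence of all compound wells on the plate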
DHE fluor count – compound alters DHE oxidation or fluorescence in yeast | AID 435000 | shares compounds with Yeast superoxide | S. cerevisiae BY4741, flow cytometry; stronger effect = lower value | fluorescence response, % at 10 µM | 850 tested, under 10 active;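 active = fluorescence response below 15%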;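 note: percent of the mean fluorescence averaged over all compound wells on the plate; lower means stronger quenching of DHE signal or ROS scavenging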
Numbers without * were called inactive; nt = no result shown.

SMILES	V-ATPase pHluor	Yeast superoxide	GASC-1 inh	PolyA inh	PKA-R2B act	PKA-R1A activ	Superoxide pick	DHE fluor count
CC(C)(C)c1ccc(-c2n[nH]c(=S)n2/N=C/c2ccncc2)cc1	-1	43*	0	-5	-7	-7	115	127
Cc1nnc(SC/C=C/c2ccccc2)n(N)c1=O	4	69	nt	nt	-3	-7	nt	nt
CN(c1ccccc1)S(=O)(=O)c1ccc(NC(=O)c2nc(S(C)(=O)=O)ncc2Cl)cc1	5	62*	0	10	3	-4	101	95
CCC(C)c1ccccc1N1CC(C(=O)N2CCN(S(=O)(=O)c3cccc([N+](=O)[O-])c3)CC2)CC1=O (stereo not given)	0	nt	nt	nt	-13	6	nt	nt
COc1ccc(C(=O)Oc2ccc(/C=N/NC(=O)c3cccnc3)cc2OC)cc1	1	95	1	nt	13	-10	nt	nt
O=C(CN1CCN(c2ccccn2)CC1)Nc1ccccc1Br	2	94	4	-15	-8	-12	108	99
O=C(NCc1ccccc1)C(c1ccc(F)cc1)N(C(=O)c1csnn1)C1CCCC1 (stereo not given)	-2	88	-30	12	3	-2	nt	nt
COc1ccc(NC(=O)c2nc(SC)ncc2Cl)cc1	-4	109	7	8	-1	-2	nt	nt
O=S(=O)(c1cccs1)N1CN(C2CCCCC2)c2nc3ccccc3nc21	11	100	5	-8	-3	-6	nt	nt
COc1ccc(-c2c(-c3cc(OC)cc(OC)c3)n(C)c3ccc(-c4ccc(SC)cc4)cc23)cc1	-4	65*	-3	nt	0	3	97	96
CC(=O)c1ccc(N/N=C2/CCCNC2=O)cc1	4	63*	-13	-6	nt	nt	107	102
COCCNS(=O)(=O)c1ccc(C2CNC(=O)C2)cc1 (stereo not given)	2	107	6	-7	-2	-8	nt	nt
O=c1c2sc(-c3ccccc3)cc2nc2n1CCC2	1	48*	3	113*	-9	-10	83	107
CC1C(=O)N(Cc2cn(CCC3OCCO3)nn2)CCS(=O)(=O)N1Cc1ccc(-c2ccncc2)cc1 (stereo not given)	0	nt	nt	nt	-6	2	nt	nt
O=C(NCCNC(=O)c1ccco1)c1ccc(Cl)c(Cl)c1	0	97	6	-1	-6	0	nt	nt
Cc1cc(Cl)ccc1OCC(=O)OCC(=O)NC1CCS(=O)(=O)C1 (stereo not given)	-6	105	nt	nt	3	-3	nt	nt
O=C(O)c1ccc(NS(=O)(=O)c2cc(Cl)ccc2Cl)cc1	7	105	7	28	-8	-7	114	119
O=C(CCNC(=O)c1ccc(Br)cc1)OCc1ccccc1Cl	4	63*	19	-3	-11	-11	115	115
O=C(c1ccc(S(=O)(=O)c2ccccc2Cl)c([N+](=O)[O-])c1)N1CCCCCC1	3	96	6	-5	-1	-11	nt	nt
CC(=O)[C@@]1(O)CCC2C3CC[C@H]4C[C@@H](O)CC[C@]4(C)C3CC[C@@]21C (stereo not given in full)	3	105	0	nt	-11	2	104	103
CC(=O)OC1CCC2(C)C3CCC4(C)C(C(C)=O)CCC4C3CC3OC32C1 (stereo not given)	1	nt	nt	nt	8	-2	nt	nt
CN(Cc1cc([N+](=O)[O-])c2cccnc2c1O)C1CCCCC1	nt	125	-16	4	nt	nt	nt	nt
COc1cc(OC)cc(-c2c(-c3ccc(F)cc3)c3cc(-c4ccc(SC)cc4)ccc3n2C)c1	4	128	nt	nt	-6	15	nt	nt
COc1ccc(-c2nc3c4c(ncn3n2)-c2ccccc2CC42CCCC2)cc1	-2	64*	-4	6	-14	0	107	99
